Bioassay records (PubChem BioAssay)
GLS inh = qHTS for Inhibitors of Glutaminase (GLS) | 410,000 compounds, 0.21% hits | AID 624170, 2012 | Glutaminase kidney isoform, mitochondrial (Homo sapiens), O94925 | Potency, µM (series often up to 45.5 µM), for inactives: top-dose activity change, negative = inhibition, most hits filed as inhibitors | GLS enzymatic activity, qHTS titration; note: potency is the fitted concentration of half-maximal effect; % is set by controls: 0 for no effect and ±100 for the full control effect
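Assay buffer: 45 mM KH2PO4 pH 8.2, 0.02% Tween-20. hKGA acts on L-glutamine (1 mM solution added); product glutamate is reported by an oxidase/peroxidase Amplex Red coupling, with fluorescence taken at baseline and 30 min.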
APEX1 inh = qHTS Assay for Inhibitors of the Human Apurinic/apyrimidinic Endonuclease 1 (APE1). recombinant APE1, TAMRA/BHQ-2 abasic DNA cleavage fluorescence. DNA repair nuclease/redox regulator APEX1 (Homo sapiens), P27695. 350,000 compounds, 0.35% hits. AID 2517, 2012. Potency, µM (doses to about 65.8 µM), for the others: at the highest dose activity change, negative = inhibition, actives largely listed as inhibitors;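 note: potency is the fitted concentration of half-maximal effect; plate controls were vehicle for no effect and reference inhibitor for full effect; nearly all actives have a fitted effect of over 55% in size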
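APE1 at 0.75 nM preincubated 15 min at room temperature with compound. Reaction then started with 50 nM double-stranded THF-abasic substrate labelled with TAMRA/BHQ-2, and 525/598 nm fluorescence read kinetically. Activity taken as third-minus-first read difference, normalized to DMSO and NSC13755 controls.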
Pol eta inh-1 = qHTS for Inhibitors of Polymerase Eta. DNA polymerase eta (Homo sapiens), Q9Y253. recombinant Pol eta, fluorescent DNA replication assay. Potency, µM (titrated, usually from 114 µM), for the others: top-dose activity change, negative = inhibition, actives largely listed as inhibitors. 390,000 compounds, 1.2% hits. AID 588591, 2011; note: potency is the fitted concentration of half-maximal effect; % is set by controls: 0 for no effect and ±100 for the full control effect
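Fluorescent replication assay: 50 nM final substrate added after a 15 min room-temperature compound preincubation with 10 nM enzyme. Signal taken at 0 min and again at 10 min.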
Pol iota inh = qHTS for Inhibitors of Polymerase Iota; DNA polymerase iota (Homo sapiens), Q9UNA4; 390,000 compounds, 1% hits; Potency, µM (doses to about 115 µM), without a hit: at the top dose activity, negative = inhibition, hits mostly inhibitors; Pol iota fluorescent replication assay, 10 min; note: potency is the fitted concentration of half-maximal effect
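Fluorescent replication assay read twice, at 0 min and 10 min after adding 50 nM (final) substrate. Enzyme (10 nM) and compounds were first incubated 15 min at room temperature; enzyme-free buffer wells were negative controls.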
POLB inh = qHTS Assay for Inhibitors of DNA Polymerase Beta | Pol beta primer extension/strand displacement, fluorescence kinetic | Potency, µM (series often up to 114 µM), for inactives: at the top dose activity change, negative = inhibition, most hits filed as inhibitors | 340,000 compounds, 1.3% hits | AID 485314, 2010; note: potency is the fitted concentration of half-maximal effect; % is set by controls: 0 for no effect and ±100 for the full control effect
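Kinetic readout of DNA synthesis with strand displacement by Pol beta. Compound and 10 nM enzyme sit 15 min at room temperature; 50 nM substrate starts the reaction, read immediately and at 10 min.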
Pol kappa inh-1 = qHTS for Inhibitors of Polymerase Kappa. 400,000 compounds, 0.53% hits. Potency, µM (top dose mostly 107 µM), for the others: at the highest dose activity, negative = inhibition, most hits filed as inhibitors. DNA polymerase kappa (Homo sapiens), Q9UBT6. purified Pol kappa, fluorescent DNA synthesis assay, 10 min; note: potency is the fitted concentration of half-maximal effect; % is set by controls: 0 for no effect and ±100 for the full control effect
Target sequence (Q9UBT6 whole entry, looked up): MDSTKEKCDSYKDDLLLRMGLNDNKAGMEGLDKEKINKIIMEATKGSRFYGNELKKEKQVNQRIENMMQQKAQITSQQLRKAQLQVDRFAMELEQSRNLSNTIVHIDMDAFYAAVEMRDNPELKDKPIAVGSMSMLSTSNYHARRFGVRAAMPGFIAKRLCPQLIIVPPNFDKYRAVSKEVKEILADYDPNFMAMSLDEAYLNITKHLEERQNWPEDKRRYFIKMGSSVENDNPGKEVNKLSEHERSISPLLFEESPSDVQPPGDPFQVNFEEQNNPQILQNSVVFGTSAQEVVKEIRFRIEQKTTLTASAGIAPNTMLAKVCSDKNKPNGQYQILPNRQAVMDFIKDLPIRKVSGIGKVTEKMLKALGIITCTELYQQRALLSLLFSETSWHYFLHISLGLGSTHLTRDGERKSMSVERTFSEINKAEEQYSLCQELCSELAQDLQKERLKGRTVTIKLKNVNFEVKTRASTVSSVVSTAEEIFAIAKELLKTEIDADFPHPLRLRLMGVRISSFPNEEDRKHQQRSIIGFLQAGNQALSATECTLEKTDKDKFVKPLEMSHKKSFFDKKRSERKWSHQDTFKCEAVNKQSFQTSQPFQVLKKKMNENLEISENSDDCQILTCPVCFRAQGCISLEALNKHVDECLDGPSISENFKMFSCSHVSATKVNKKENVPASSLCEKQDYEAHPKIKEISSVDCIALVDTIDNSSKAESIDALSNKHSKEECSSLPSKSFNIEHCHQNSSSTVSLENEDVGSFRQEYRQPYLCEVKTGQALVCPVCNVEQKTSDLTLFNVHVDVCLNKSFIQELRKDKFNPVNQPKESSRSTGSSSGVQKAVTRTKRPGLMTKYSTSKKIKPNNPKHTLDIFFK
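50 nM final substrate added after 15 min RT preincubation of 10 nM Pol kappa with compound; fluorescence read at 0 and 10 min.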
GALK inh confirm = Confirmation Assay for Inhibitors of Human Galactokinase (GALK). shares compounds with Pol eta inh-1. purified GALK, Kinase-Glo ATP depletion luminescence. Potency, µM (highest dose often 115 µM), for inactives: at the highest dose activity, negative = inhibition, most hits filed as inhibitors. 150 compounds, 70% hits
GALK redox cs = Confirmatory Assay for Inhibitors of Human Galactokinase (GALK): Phenol-HRP redox assay counterscreen. shares compounds with Pol eta inh-1. Phenol red-HRP H2O2 redox cycling, absorbance 600 nm. Potency, µM (series often up to 115 µM), without a hit: top-dose activity change, negative = H2O2 signal, hits mostly inhibitors. AID 2035, 2009. 150 compounds, 40% hits
HEK293 viability = Secondary Assay for Inhibitors of Human Galactokinase (GALK): HEK-293 Cell Viability Assay; shares compounds with Pol eta inh-1; HEK-293 viability, ATP luminescence (CellTiter-Glo), 24/48 h; Potency, µM (top dose mostly 46.1 µM), without a hit: at the top dose activity change, negative = cytotoxicity, usual class: inhibitors; 170 compounds, 10% hits; AID 2547, 2010; note: potency is the fitted concentration of half-maximal effect; % is set by controls: 0 for no effect and ±100 for the full control effect
Pol kappa inh-2 = qHTS for Inhibitors of Polymerase Kappa: Confirmatory Assay for Cherry-picked Compounds | shares compounds with Pol eta inh-1 | 920 compounds, 76% hits | Potency, µM, most hits filed as inhibitors | purified Pol-kappa, fluorescent strand-displacement substrate; note: potency is the fitted concentration of half-maximal effect
Pol eta inh-2 = qHTS for Inhibitors of Polymerase Eta: Confirmatory Assay for Cherry-picked Compounds; shares compounds with Pol eta inh-1; Pol eta primer extension, TAMRA/BHQ fluorescence, 10 min; Potency, µM, hits mostly inhibitors; 2,600 compounds, 64% hits; AID 720502, 2013; note: potency is the fitted concentration of half-maximal effect
Numbers without * were called inactive; ? = inconclusive; nt = no result given; [ ] = dose if it differs, or a comment. A selection: hits, their analogues and other compounds. The true share with any hit is near 2.4%. Calls come from the whole dose curve; as a rule, active = well fitted curve in the direction sought with a large enough effect; inconclusive = small, poorly fitted or top-dose-only effect, or another doubt; inactive = no such curve, though single readings can be large; an effect the other way counts as inactive or inconclusive.

SMILES | GLS inh | APEX1 inh | Pol eta inh-1 | Pol iota inh | POLB inh | Pol kappa inh-1 | Pol eta inh-2 | others
C=CCn1c2ccccc2c(=O)c2cc(C#CC[C@@H](C)O)ccc21 | -1% | -16% | -1% | ? | nt | -8% | nt
Cc1cc(=O)oc2ccc(OCC(=O)NCc3ccco3)cc12 | nt | 17% | 0% | 27% | 39% | 3% | nt
CCOc1ccc(NS(=O)(=O)c2ccc3[nH]cc(C(=O)NCc4ccco4)c(=O)c3c2)cc1 | 3% | nt | 79µM* | ? | 22µM* | -19% | nt | Pol kappa inh-2=?
CC1(C)CC(=O)C2=C(C1)NC(Nc1nc3ccccc3o1)=NC2c1ccccc1Cl (stereo unspecified) | nt | nt | nt | 24% | nt | 5% | nt | HEK293 viability=-9%
O=c1c2ccccc2[nH]c2ccc(O)cc12 | 5µM* | ? | 18µM* | ? | 18µM* | 79µM* | 54*
Cc1ccc(N(Cc2ccccc2)C(=O)c2cccc(S(=O)(=O)N3CC(C)OC(C)C3)c2)cc1 (stereo unspecified) | 5% | -12% | -18% | -19% | nt | -2% | nt
CCOc1cc(C2NC(=O)NC(C)=C2C(C)=O)cc(Cl)c1OCC(=O)O (stereo unspecified) | 4% | -1% | 22µM* | ? | ? | -28% | ?
O=C1C(Cl)=C(N2CCC(C(=O)O)CC2)C(=O)c2ccccc21 | 2% | ? | 10µM* | ? | ? | -7% | nt | GALK inh confirm=30µM*;GALK redox cs=38µM*;HEK293 viability=-7%
Cn1nc(-c2ccc(OCC(=O)Nc3ccc(Cl)cc3)cc2)c2ccccc2c1=O | -40% | nt | -11% | -6% | 7.9µM* | -19% | nt | Pol kappa inh-2=42*
O=C(NCN1CCCCC1)c1cnccn1 | 3% | -5% | -13% | -4% | -14% | 2% | nt
N=C1/C(=C/c2ccc(OCc3ccccc3F)cc2)C(=O)N=C2SC(CC(=O)N3CCOCC3)=NN12 | -7% | -12% | -11% | 25µM* | ? | ? | ?
Cc1c(CCC(=O)N2CCC(C(=O)O)(c3ccccc3)CC2)c(=O)oc2cc3oc4c(c3cc12)CCCC4 | 0% | 8% | 3% | -26% | 2% | -35% | nt
C=CCOc1ccccc1/C=c1\sc2nc(-c3oc4ccccc4c3C)nn2c1=O | 2% | nt | -11% | -16%[58.9 µM] | nt | -1% | nt
Nc1nnc(CC(=O)N/N=C/c2cc([N+](=O)[O-])cc(Br)c2O)s1 | 26% | -7% | ? | ? | ? | 50µM* | ? | Pol kappa inh-2=47*
CCCCNC1=CC(=O)C(=O)c2ccccc21 | -29% | 8% | ? | ? | 21% | -11% | nt
O=C(CSc1ncccn1)NC1CCCC1 | 0% | nt | -4% | nt | nt | nt | nt
O=C(O)COn1c(-c2ccccc2)nc2ccc([N+](=O)[O-])cc21 | ? | ? | 18µM* | ? | 35µM* | ? | ?
Cc1cccc(C(=O)Nc2scc(-c3ccc(Br)cc3)c2C(=O)O)c1 | 12% | nt | -4% | 80% | nt | -8% | nt
COc1cc(/C=C2/C(=O)NN(c3cccc(F)c3)C2=O)ccc1OC(=O)c1ccco1 | ? | 1% | ? | ? | ? | -7% | nt
CC1(C)c2[nH]c3ccccc3c2C[C@@H]2C(=O)N(Cc3ccccc3Cl)C(=O)N21 | -8% | nt | -1% | -24% | nt | -12% | nt
CCOc1ccccc1CNCCSc1nnnn1C | 4% | nt | -11% | -6% | 1% | -4% | nt
CO/N=C(\C(=O)N[C@@H]1C(=O)N2C(C(=O)O)=C(COC(N)=O)CS[C@@H]12)c1ccco1 | nt | 2%[21 µM] | nt | nt | nt | -5%[12 µM] | nt
COc1ccc(C2=NN(C(=O)CCCC(=O)O)C(c3cn(-c4ccccc4)nc3-c3ccccc3)C2)cc1 (stereo unspecified) | -25% | -5% | -20% | 20µM* | ? | ? | ? | Pol kappa inh-2=0.38*
CCC1CCCCN1C(=O)c1c[nH]c2ccc(S(=O)(=O)Nc3cccc(OC)c3)cc2c1=O (stereo unspecified) | -1% | nt | 89µM* | ? | ? | -13%[60.1 µM] | ?
O=C(O)c1ccc(S(=O)(=O)N[C@@H](Cc2ccc(O)cc2)C(=O)O)cc1 | nt | -10% | nt | nt | nt | nt | 38* | Pol kappa inh-2=11*
c1ccc2sc(C3CCN(Cc4nnnn4Cc4ccc5c(c4)OCO5)CC3)nc2c1 | 4% | -5% | -20% | 8% | ? | -10% | nt
O=C1CSC(=S)N1/N=C/C=C/c1ccccc1 | 19% | -7% | 14µM* | 20µM* | 28µM* | ? | ?
CC1=C2C(CCS2(=O)=O)CC2(C1)C(=O)OC(C)(C)OC2=O (stereo unspecified) | ? | ? | 79µM* | ? | ? | ? | ?
COc1ccc(C2=CC(=O)C[C@H](c3ccc(OC)cc3)C2)cc1 | -7% | 18% | -24% | 8% | nt | -2% | nt
